Experiments:
[1] = target: T1, Serine/threonine-protein kinase TBK1 (Homo sapiens) (UniProt Q9UHD2); conditions: at 1 µM
T1 sequence (whole entry): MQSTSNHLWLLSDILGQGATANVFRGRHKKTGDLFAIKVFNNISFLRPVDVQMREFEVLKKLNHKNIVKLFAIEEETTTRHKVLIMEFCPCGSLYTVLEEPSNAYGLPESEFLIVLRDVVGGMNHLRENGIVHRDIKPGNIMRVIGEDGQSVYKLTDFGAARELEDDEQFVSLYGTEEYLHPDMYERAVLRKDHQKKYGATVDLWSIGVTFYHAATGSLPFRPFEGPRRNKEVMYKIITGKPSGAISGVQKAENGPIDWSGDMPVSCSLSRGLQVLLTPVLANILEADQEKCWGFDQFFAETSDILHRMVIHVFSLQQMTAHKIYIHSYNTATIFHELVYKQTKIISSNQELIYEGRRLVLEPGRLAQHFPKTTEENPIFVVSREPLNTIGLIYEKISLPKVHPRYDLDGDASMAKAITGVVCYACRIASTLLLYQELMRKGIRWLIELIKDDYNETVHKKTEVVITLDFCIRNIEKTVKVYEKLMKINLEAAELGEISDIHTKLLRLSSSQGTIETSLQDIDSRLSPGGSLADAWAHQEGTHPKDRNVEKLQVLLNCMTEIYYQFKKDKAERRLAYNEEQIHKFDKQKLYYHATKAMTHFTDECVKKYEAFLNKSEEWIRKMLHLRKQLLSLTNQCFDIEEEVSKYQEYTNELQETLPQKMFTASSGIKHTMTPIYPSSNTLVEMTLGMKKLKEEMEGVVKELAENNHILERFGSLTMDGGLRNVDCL

[2] = target: T1, Serine/threonine-protein kinase TBK1 (Homo sapiens); conditions: at 10 µM
[3] = target: T2, TGF-beta receptor type-1 (Homo sapiens) (UniProt P36897); conditions: at 1 µM
T2 sequence (whole entry): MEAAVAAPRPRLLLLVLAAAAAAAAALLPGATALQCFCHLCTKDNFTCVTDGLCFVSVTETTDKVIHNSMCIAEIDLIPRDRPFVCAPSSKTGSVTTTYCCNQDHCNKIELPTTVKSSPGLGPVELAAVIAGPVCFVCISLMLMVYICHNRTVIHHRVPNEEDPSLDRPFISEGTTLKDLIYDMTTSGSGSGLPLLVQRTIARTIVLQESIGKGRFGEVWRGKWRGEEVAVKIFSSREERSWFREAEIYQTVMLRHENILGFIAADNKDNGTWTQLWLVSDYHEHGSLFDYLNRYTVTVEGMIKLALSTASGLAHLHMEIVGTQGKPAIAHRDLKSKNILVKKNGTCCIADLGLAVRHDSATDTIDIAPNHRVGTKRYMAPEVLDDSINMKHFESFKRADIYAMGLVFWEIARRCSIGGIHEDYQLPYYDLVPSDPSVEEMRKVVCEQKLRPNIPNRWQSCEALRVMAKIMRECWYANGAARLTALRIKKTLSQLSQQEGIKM

[4] = target: T2, TGF-beta receptor type-1 (Homo sapiens); conditions: at 10 µM
[5] = target: Insulin-like growth factor 1 receptor (Homo sapiens) (UniProt P08069); conditions: at 1 µM
[6] = target: Insulin-like growth factor 1 receptor (Homo sapiens) (UniProt P08069); conditions: at 10 µM
[7] = target: T3, Inhibitor of nuclear factor kappa-B kinase subunit alpha (Homo sapiens) (UniProt O15111); conditions: at 1 µM
T3 sequence (whole entry): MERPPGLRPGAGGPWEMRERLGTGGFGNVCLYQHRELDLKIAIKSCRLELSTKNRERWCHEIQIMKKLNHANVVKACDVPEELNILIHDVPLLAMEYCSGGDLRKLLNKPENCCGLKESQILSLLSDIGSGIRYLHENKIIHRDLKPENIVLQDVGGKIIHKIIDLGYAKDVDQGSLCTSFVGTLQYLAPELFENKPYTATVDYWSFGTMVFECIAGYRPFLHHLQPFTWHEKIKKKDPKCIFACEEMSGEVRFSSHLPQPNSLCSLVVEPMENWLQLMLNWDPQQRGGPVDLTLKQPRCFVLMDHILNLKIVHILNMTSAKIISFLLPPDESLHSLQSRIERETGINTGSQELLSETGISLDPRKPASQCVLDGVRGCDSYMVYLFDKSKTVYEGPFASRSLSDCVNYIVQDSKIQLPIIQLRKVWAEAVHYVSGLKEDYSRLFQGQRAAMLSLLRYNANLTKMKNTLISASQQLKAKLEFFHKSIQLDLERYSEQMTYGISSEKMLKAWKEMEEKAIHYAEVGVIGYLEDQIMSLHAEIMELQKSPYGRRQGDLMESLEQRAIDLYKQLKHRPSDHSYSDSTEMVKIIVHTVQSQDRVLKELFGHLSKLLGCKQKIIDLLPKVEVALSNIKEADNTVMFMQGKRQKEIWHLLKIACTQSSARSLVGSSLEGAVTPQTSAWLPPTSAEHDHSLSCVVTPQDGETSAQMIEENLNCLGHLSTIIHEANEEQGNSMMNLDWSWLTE

[8] = target: T3, Inhibitor of nuclear factor kappa-B kinase subunit alpha (Homo sapiens); conditions: at 10 µM
[9] = target: T4, Inhibitor of nuclear factor kappa-B kinase subunit beta (Homo sapiens) (UniProt O14920); conditions: at 1 µM
T4 sequence (whole entry): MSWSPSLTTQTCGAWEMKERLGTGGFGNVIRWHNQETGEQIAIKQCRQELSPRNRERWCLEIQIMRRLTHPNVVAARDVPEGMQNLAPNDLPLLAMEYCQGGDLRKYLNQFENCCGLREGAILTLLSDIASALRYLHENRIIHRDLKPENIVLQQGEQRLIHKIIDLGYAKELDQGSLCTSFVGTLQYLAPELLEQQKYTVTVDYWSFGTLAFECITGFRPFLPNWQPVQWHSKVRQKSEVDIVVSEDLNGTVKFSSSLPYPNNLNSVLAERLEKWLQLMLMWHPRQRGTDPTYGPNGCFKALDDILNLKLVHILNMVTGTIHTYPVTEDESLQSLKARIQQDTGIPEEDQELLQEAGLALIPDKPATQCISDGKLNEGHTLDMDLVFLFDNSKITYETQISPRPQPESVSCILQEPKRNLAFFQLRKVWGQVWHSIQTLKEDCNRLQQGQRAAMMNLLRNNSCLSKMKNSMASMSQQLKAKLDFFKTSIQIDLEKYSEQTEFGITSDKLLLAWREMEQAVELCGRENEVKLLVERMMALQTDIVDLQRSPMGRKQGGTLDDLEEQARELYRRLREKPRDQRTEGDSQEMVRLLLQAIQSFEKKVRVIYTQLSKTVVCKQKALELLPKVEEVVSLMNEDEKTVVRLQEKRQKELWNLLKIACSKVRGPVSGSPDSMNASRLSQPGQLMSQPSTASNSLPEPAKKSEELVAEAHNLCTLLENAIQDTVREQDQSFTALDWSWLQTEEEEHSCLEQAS

[10] = target: T4, Inhibitor of nuclear factor kappa-B kinase subunit beta (Homo sapiens); conditions: at 10 µM

Chain of Insulin-like growth factor 1 receptor (Homo sapiens) (P08069 31-736 limits assumed): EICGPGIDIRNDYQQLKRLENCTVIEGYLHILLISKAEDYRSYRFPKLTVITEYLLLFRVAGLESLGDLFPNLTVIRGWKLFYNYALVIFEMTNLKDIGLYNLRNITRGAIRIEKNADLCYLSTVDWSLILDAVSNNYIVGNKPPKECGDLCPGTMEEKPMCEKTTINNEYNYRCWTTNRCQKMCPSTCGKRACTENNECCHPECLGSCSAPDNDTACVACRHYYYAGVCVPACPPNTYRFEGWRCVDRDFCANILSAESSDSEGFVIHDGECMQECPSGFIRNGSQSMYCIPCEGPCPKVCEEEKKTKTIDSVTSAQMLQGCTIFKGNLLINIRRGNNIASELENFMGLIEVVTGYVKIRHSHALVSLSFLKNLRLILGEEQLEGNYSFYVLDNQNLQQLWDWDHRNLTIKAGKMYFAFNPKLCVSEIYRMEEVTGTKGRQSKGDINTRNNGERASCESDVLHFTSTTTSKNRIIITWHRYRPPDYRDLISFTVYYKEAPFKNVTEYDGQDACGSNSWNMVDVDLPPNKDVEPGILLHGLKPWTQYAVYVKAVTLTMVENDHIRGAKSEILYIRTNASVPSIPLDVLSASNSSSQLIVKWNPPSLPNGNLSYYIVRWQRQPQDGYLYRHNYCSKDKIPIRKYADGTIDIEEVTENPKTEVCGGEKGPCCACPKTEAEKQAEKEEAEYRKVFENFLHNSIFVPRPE
Chain of Insulin-like growth factor 1 receptor (Homo sapiens) (P08069 741-1367 limits assumed): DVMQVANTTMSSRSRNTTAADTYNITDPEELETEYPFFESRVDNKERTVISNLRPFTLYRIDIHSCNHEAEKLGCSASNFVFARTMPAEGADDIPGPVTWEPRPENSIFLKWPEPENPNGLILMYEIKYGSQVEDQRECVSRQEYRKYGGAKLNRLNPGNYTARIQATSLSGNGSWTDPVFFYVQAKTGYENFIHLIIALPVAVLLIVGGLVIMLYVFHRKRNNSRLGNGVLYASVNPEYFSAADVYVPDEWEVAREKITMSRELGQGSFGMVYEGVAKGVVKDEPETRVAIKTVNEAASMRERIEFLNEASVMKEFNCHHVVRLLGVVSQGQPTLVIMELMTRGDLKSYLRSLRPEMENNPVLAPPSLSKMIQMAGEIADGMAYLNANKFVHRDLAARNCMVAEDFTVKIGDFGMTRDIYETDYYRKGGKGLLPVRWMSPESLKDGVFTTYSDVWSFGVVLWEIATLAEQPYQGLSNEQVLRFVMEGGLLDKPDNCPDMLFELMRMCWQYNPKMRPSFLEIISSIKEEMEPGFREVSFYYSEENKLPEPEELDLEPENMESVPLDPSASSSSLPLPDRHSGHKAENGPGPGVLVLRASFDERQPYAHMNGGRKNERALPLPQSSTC

Q: With `Nc1nc(Nc2ccc(S(N)(=O)=O)cc2)nn1C(=S)Nc1c(F)cccc1F` as the molecule, how does the residual activity [1] read?
A: -1%

Q: And the residual activity [2]?
A: -2%

Q: What about the residual activity [3] of the same molecule?
A: 13%

Q: And the residual activity [4]?
A: 2%

Q: And the residual activity [5]?
A: 74%

Q: What about the residual activity [6] of the same molecule?
A: 83%

Q: What about the residual activity [7] of the same molecule?
A: 10%

Q: And the residual activity [8]?
A: 1%

Q: What about the residual activity [9] of the same molecule?
A: 33%

Q: And the residual activity [10]?
A: 6%

Reference: ChEMBL document CHEMBL2218924, “A broad activity screen in support of a chemogenomic map for kinase signalling research and drug discovery” (Biochem J, 2013)
